# Results from PubChem BioAssay AID686978 (National Center for Advancing Translational Sciences (NCATS), 2013).
# The whole screen tested about 420,000 compounds, of which about 64,000 (15%) were called active. Another 27% or so got no clear call; they are omitted. Calls come from the whole dose curve; as a rule, active = well fitted inhibition curve with a large enough effect; inconclusive = small, poorly fitted or top-dose-only effect; inactive = flat fitted curve, though single readings scatter. Not all results are given here. Entries that show only a call come without a potency.
# Test: qHTS for Inhibitors of human tyrosyl-DNA phosphodiesterase 1 (TDP1): qHTS in cells in absence of CPT; note: nearly all actives have a fitted effect of over 55% in size
# Settings: DT40 Tdp1-/- hTDP1 cells, no CPT, ATP luminescence, 48 h; activity change, negative = growth inhibition: at 46.2 µM (top of the series)
# Excerpt: Human tyrosyl-DNA phosphodiesterase 1 (TDP1) is a novel repair gene, and we propose to use it as a new target for anticancer drug development. TDP1 is not an essential protein, but under treatment with topoisomerase I poison (camptothecin: CPT), TDP1 works as a critical factor for cell survival. To directly identify novel TDP1 inhibitors active in a cellular environment, we have knocked-out the Tdp1 gene in chicken DT40 cells (Tdp1-/-) and generated a complemented counterpart cells that contains a stable transfection of the human TDP1 gene (Tdp1-/-;hTDP1 cells). For the primary screen, Tdp1-/-;hTDP1 cells will be exposed to small molecules in the presence or absence of CPT, and their growth kinetics will be evaluated after 48 hours by measuring ATP activity. […] The hit compounds will then be evaluated in the presence or absence of CPT using Tdp1-/- cells. […] In tertiary assays, biochemical gel-based assays will be used to assess whether the hit compounds specifically target TDP1.
# To this end, we have screened this cell line against the MLSMR in two primary screens. In one screen we add CPT and in the other we screen in the absence of CPT; this AID represents the screen where CPT was absent.
# NIH Chemical Genomics Center [NCGC]
# NIH Molecular Libraries Probe Centers Network [MLPCN]
# Assay Submitter (PI): Yves Pommier, NCI
# DT40-hTDP1 cells without 20 nM Camptothecin (add 20 microL of DMSO in 1 L of cell culture medium) were dispensed at 400 cells/5microL/well in tissue culture treated 1536-well white wall/solid bottom assay plates (Greiner Bio-One North America, NC, U.S.A.) using a Multidrop Combi 8 channel dispenser (Thermo Fisher, Waltham, MA, USA). 23 nL compounds and controls were transferred using the pin tool (Kalypsys, San Diego, CA, USA) to the assay plates. The assay plates were then incubated at 37 masculineC for a minimum 48 hr. Three microL of Cell Titer Glo solution was added to the plates and incubated at RT in dark for 30 min. Luminescence was read using ViewLux (Perkin Elmer) with 1 sec exposure slow speed, high gain and 2x binning.
# Potency is the fitted concentration of half-maximal effect.
row,Compound,Potency
1,Cc1ccc(-c2nc3c(cnn3-c3ccccc3)c(=O)o2)cc1,inactive
2,CC(NCc1nc2ccccc2n1C)C12CC3CC(CC(C3)C1)C2 (configuration not stated),23.1 µM (active)
3,CCCCCn1c(CCNC(=O)c2ccc(F)cc2)nc2ccccc21,18.4 µM (active)
4,CC(C)CCN1NC2(CCC(C)CC2)NC1=S (configuration not stated),inactive
5,O=C1CCCCN1CCCC(=O)N1CCCC(Nc2ccc(F)cc2)C1 (configuration not stated),inactive
6,C/C(=N\NC(=O)C1(C)CC1(Br)Br)c1ccc(C)cc1C (configuration not stated),inactive
7,COC(=O)C(NC(C)=O)(Nc1nc2c(s1)CCCC2)C(F)(F)F (configuration not stated),inactive
8,O=C1NN(c2ccccc2)C(=O)/C1=C/c1ccc(-c2cccc(C(=O)O)c2)o1,inactive
9,CCOC(=O)C1CCN(CCC(=O)Nc2cccc(C)c2)CC1,inactive
10,O=S1(=O)CC(N2CCSCC2)CN1Cc1cn(Cc2cccc(Cl)c2)nn1 (configuration not stated),inactive
11,CCOC(=O)NC(C(F)(F)F)(C(F)(F)F)P(=O)(c1ccccc1)c1ccccc1,inactive
12,CNc1nc(-c2ccccc2OC)nc2ccccc12,7.31 µM (active)
13,CCN(CC(=O)Nc1c(F)cccc1F)C(=O)c1ccc(Sc2nncn2C)c([N+](=O)[O-])c1,inactive
14,Cc1ccc(C(=O)c2ccc(N3CCN(C)CC3)c([N+](=O)[O-])c2)cc1,23.1 µM (active)
15,CCN(CC)c1ccc2oc(=O)c(C)nc2c1,5.8 µM (active)
16,COc1ccc(C(=O)NCC[N+](C)(C)C)cc1,inactive
17,COc1ccc(C2=NN(C(C)=O)C(c3ccccc3)C2)cc1 (configuration not stated),inactive
18,O=C(COC(=O)c1ccc(Cl)nc1)NCc1cccs1,inactive
19,COc1ccc(NC(=O)COC(=O)Cn2c(C)nc3ccccc32)cc1OC,inactive
20,Cc1nc(Nc2ccccc2F)c2nnn(Cc3ccccc3Cl)c2n1,inactive
21,COC(=O)c1c(NC(=O)C(=O)N2CCCCC2)sc2c1CC(C)(C)OC2,inactive
22,Cc1ccc(C2=Nc3c(ccc4ccccc34)C(c3ccncc3)=NN2)cc1,11.6 µM (active)
23,O=C(Nc1ccc2nc(SCCOc3ccccc3)sc2c1)c1ccco1,23.1 µM (active)
24,Cc1nn(-c2ccccc2)nc1C(=O)OCC(=O)N1CCCCC1C (configuration not stated),inactive
25,CCC(C)c1ccc(NC(=O)COC(=O)C2CCCC2)cc1 (configuration not stated),inactive
26,O=C(Cn1cnc2c(OCc3ccccc3)ncnc21)NCCCn1ccnc1,inactive

row,Compound,Potency
1,O=C(COC(=O)CCOc1ccccc1)Nc1cc(S(=O)(=O)N2CCCCC2)ccc1Cl,inactive
2,COc1ccc(NS(=O)(=O)c2cc3c(cc2C)N(C(C)=O)CCO3)cc1,inactive
3,CC(=O)Oc1ccc2c(c1)C(=O)c1ccccc1C2=O,inactive
4,CCC(C)Sc1nc2c(cnn2-c2ccc(F)cc2)c(=O)[nH]1 (configuration not stated),inactive
5,O=C(CSc1ccc(-c2ccc(F)cc2)nn1)Nc1ccc2c(c1)OCCO2,inactive
6,O=C(O)CCC(=O)Nc1nc2ccc([N+](=O)[O-])cc2s1,inactive
7,COc1ccccc1N1CCN(c2nc(C)cc(=O)[nH]2)CC1,inactive
8,COc1ccc(CN2CCNC(=O)C2CC(=O)NCc2cn[nH]c2-c2ccccc2)c(F)c1 (configuration not stated),inactive
9,CCOC(=O)C1C(=O)OC2(CCCC2)C1C(=O)OCC (configuration not stated),inactive
10,CC(C)C(=O)Nc1oc(-c2ccccc2)cc1C#N,inactive
11,CCCOc1ccc(C(=O)C(CCC(CNCC)C(=O)c2ccc(OCCC)cc2)CNCC)cc1 (configuration not stated),0.92 µM (active)
12,Cc1n[nH]c(C)c1S(=O)(=O)N1CCCC(C(=O)NCC2COc3ccccc3O2)C1 (configuration not stated),inactive
13,COc1cccc(-c2nc3cc(C)ccc3o2)c1,inactive
14,COc1ccc(OCc2cccc(C(=O)N3CCCC3)c2)cc1,inactive
15,O=c1[nH]c(SCc2ccccc2)nnc1-c1ccccc1,inactive
16,CC(C)c1nnc(NC(=O)COC(=O)/C=C/c2ccc([N+](=O)[O-])cc2)s1,inactive
17,CC(C)[C@H](CO)Nc1nc(Nc2cc(N)cc(Cl)c2)c2ncn(C(C)C)c2n1,2.99 µM (active)
18,COc1ccc(-c2nc3cnccn3c2NC(C)(C)CC(C)(C)C)cc1O,18.4 µM (active)
19,CCN(C(=O)CSc1nc(N)cc(=O)[nH]1)C1CCS(=O)(=O)C1 (configuration not stated),inactive
20,O=C(Nc1cccc(S(=O)(=O)NC2=NCCC2)c1)C1CCCCC1,inactive
21,CC1(C)CC(=O)C2=C(C1)N=C1SCCC(=O)N1C2c1ccc(C(F)(F)F)cc1 (configuration not stated),inactive
22,CN(CCO)S(=O)(=O)c1ccc2c(c1)C(=O)c1cc(S(=O)(=O)N(C)CCO)ccc1-2,inactive
23,CN1OC[C@@H]2CN(C(=O)c3cccc4ccccc34)[C@H](c3ccc(N4CCCCC4)cc3)C[C@@H]21,inactive
24,COc1ccc(C(=NN)c2ccc(OC)cc2)cc1,inactive
25,C/C(=N\NC(=O)OC(C)(C)C)c1ccc[nH]1,inactive
26,CC1=C(C(=O)OC2CCCCC2)C(c2ccccc2F)NC(=O)N1 (configuration not stated),inactive
